# From PubChem BioAssay (NCI)
# Values joined by “and” are separate entries in the source; they are usually repeats but may differ in a detail not shown here. Equal values may be shown once. The panel holds about 83,000 compounds, 20% with a hit somewhere; the sample as a whole holds those more often.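 Treatment: one concentration, 48 hours, 96-well format. Scoring: percent growth, with anything below 10 considered active.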 Unmarked numbers belong to inactive results. Active and inactive are the calls of the source.
# What was measured:
# Experiment in all cases: NCI-60 one-dose screen, 48 h (100 = growth as untreated, 0 = no growth, -100 = all killed)
# Conditions in all cases: 10 µM unless noted
# SR leukemia = system: SR leukemia
# RPMI-8226 leukemia = system: RPMI-8226 leukemia
# OVCAR-8 ovarian = system: OVCAR-8 ovarian
# OVCAR-5 ovarian = system: OVCAR-5 ovarian
# OVCAR-4 ovarian = system: OVCAR-4 ovarian
# SK-OV-3 ovarian = system: SK-OV-3 ovarian
# IGROV1 ovarian = system: IGROV1 ovarian
# OVCAR-3 ovarian = system: OVCAR-3 ovarian
# HS 578T breast = system: HS 578T breast
# NCI/ADR-RES ovarian = system: NCI/ADR-RES ovarian
SMILES,growth (SR leukemia),growth (RPMI-8226 leukemia),growth (OVCAR-8 ovarian),growth (OVCAR-5 ovarian),growth (OVCAR-4 ovarian),growth (SK-OV-3 ovarian),growth (IGROV1 ovarian),growth (OVCAR-3 ovarian),growth (HS 578T breast),growth (NCI/ADR-RES ovarian)
COC(=O)c1cc(C(C)=O)n2c3ccccc3c3ccccc3c12,64.7%,87.7%,50.5%,92.6%,44.3%,99.3%,41.5%,73.4%,29.8%,44.6%
COc1cc(C=O)ccc1OC(=O)c1cc(-c2ccc(C)cc2)n(-c2ccc(S(C)(=O)=O)cc2)n1,121%,94.7%,105%,109%,105%,107%,111%,119%,116%,107%
N#Cc1c(-c2ccc(F)cc2)nc(SCc2ccc(F)cc2)nc1N1CCNCC1,-2.24% (active),-47.4% (active),-84% (active),0.484% (active),-8.59% (active),56.7%,-27.1% (active),-35.1% (active),–,-39% (active)
O=C(CSc1nc2sc3c(c2c(=O)n1-c1ccc(Cl)cc1)CCCC3)NNC(=O)c1ccc(F)cc1,46.3%,83.2%,35.4%,73.8%,83.9%,90.5%,63.3%,119%,79.9%,77.6%
Cc1ccc(C(=O)C[n+]2cccc3c4ccccc4ccc32)cc1,2.32% (active),4.63% (active),22.5%,31.3%,21.1%,33.9%,30.9%,30.3%,27.6%,80.9%
COc1ccc2c(c1)N=c1c-2cc2c(O)[nH]c(=S)n2c1=O,21.7%,62.6%,53.2%,53.5%,86.9%,53.3%,50%,33.8%,–,26.7%
Clc1ccccc1Nc1nnc(-c2c[nH]c3ccccc23)o1,15.7%,4.23% (active),13.4%,29.8%,73.2%,22.1%,19.4%,9.25% (active),–,-18.8% (active)
COc1c2c(c(Br)c3c1C(CCc1ccccc1)N(C)CC3)OCO2 (stereo unspecified),31%,16.7%,48.4%,29.9%,59.9%,76.8%,–,55.5%,61.4%,40%
Cn1cc(-c2cc(N)n3nc(-c4c[nH]c5ccccc45)cc3n2)c2cc(Br)ccc21,13.6%,-9.12% (active),-63.7% (active),-57.1% (active),-40.6% (active),-60% (active),-70.6% (active),-48% (active),–,-18.4% (active)
COc1ccc(/C=C/c2nc3ccccc3c(=O)n2CC(=O)Nc2ccccc2)cc1,54.7%,81.8%,43.6%,60.6%,0.985% (active),44.9%,–,49.3%,9.93% (active),36.8%
COc1ccc(OC)c(Cn2cc(C#N)c(N)c2C(=O)c2ccc(Br)cc2)c1,14.4%,58%,33.9%,71.1%,57.1%,50.9%,48.7%,55.9%,–,23.2%
Cn1cc(-c2cc(N)n3nc(-c4c[nH]c5ccc(F)cc45)cc3n2)c2cc(Br)cnc21,-23.5% (active),19.2%,42.8%,74.2%,71.6%,104%,70.7%,109%,–,56%
CC(C)(C)C(=O)c1c2c(c3ccc4c5ccccc5ccc4n13)C(=O)c1ccccc1C2=O,85.5%,96.6%,96.3%,116%,71.2%,118%,95.7%,94.4%,–,95.5%
O=C(Nc1ccc(Cl)c(C(F)(F)F)c1)N1CCN(c2cc(-c3cn(-c4ccccc4)nc3-c3cccc(O)c3)ccn2)CC1,10.8%,-13.7% (active),8.11% (active),-35.1% (active),13.5%,24.3%,10.8%,13.5%,–,-23.9% (active)
CCC(=O)c1c2c(c3ccc4c5ccccc5ccc4n13)C(=O)c1ccccc1C2=O,71.8%,95.8%,96.1%,122%,88.2%,105%,75.6%,75.9%,–,90.8%
O=[N+]([O-])c1cccc(-c2nnc3c(/C=C/c4ccc(F)cc4)nc4ccccc4n23)c1,85.2%,102%,85.2%,108%,73.7%,101%,109%,116%,–,87.4%
COc1ccc(/C=C/C(=O)c2ccc(OC)c(S(N)(=O)=O)c2)c(C(F)(F)F)c1,0.801% (active),3.98% (active),6.69% (active),3.65% (active),18.6%,66.6%,–,15.8%,49.3%,-31.4% (active)
Clc1ccc2c(NCCNC34CC5CC(CC(C5)C3)C4)ccnc2c1,-35.2% (active),0.134% (active),-63.4% (active),-37.1% (active),-57.3% (active),-83.1% (active),-55.6% (active),-52.4% (active),–,-71.3% (active)
COC(=O)c1c(C(=O)OC)c2c3ccccc3c3ccccc3n2c1C(=O)C(F)(F)F,81.8%,97.6%,99.6%,99.2%,94.7%,107%,82.9%,112%,–,93.7%
COC(=O)c1cc(C(=O)C(F)(F)F)n2c3ccccc3c3ccccc3c12,60.7%,96%,42.7%,83.5%,10.8%,82.9%,40%,82.9%,–,67.7%
CCOC(=O)/C(F)=C/C1CC1C(c1ccccc1)c1ccccc1 (stereo unspecified),63.3%,69.5%,105%,102%,87.3%,148%,–,103%,81.3%,89.4%
COc1ccc(N=Nc2c(N)nn3c(-c4cc5ccccc5oc4=O)ccnc23)cc1,21%,72.8%,38.8%,68.5%,70.8%,57.8%,29.4%,74.3%,–,22.1%
COc1ccc2nc(NC(=O)c3ccc(N(C)C)cc3)sc2c1,42.5%,31.9%,75.7%,93%,75%,111%,99.5%,94.5%,–,52.9%
COc1c2c(cc3c1C(CCc1ccccc1)N(C)CC3)OCO2 (stereo unspecified),-9.93% (active),-15.5% (active),16.9%,16.2%,29.2%,-6.7% (active),-4.07% (active),3.16% (active),–,1.62% (active)
Nc1nn2c(-c3cc4cc(Br)ccc4oc3=O)ccnc2c1N=Nc1ccc(S(N)(=O)=O)cc1,74.4%,109%,79%,112%,100%,58.9%,–,103%,102%,103%
CNS(=O)(=O)N1CCc2c(Br)c3c(c(OC)c2C1CCc1ccccc1)OCO3 (stereo unspecified),4.75% (active),2.66% (active),9.92% (active),-40% (active),-2.26% (active),16.2%,–,-48.8% (active),-22.4% (active),-10.9% (active)
CC(=O)Nc1cccc(-n2c(COc3ccc(Br)cc3)nc3ccccc32)c1,79.1% and 87.9%,87.2% and 107%,113% and 114%,105% and 109%,88.1% and 101%,76.5% and 107%,90.7% and 111%,96.9% and 97.7%,–,89.3% and 104%
O=C(N/N=C/c1ccc(B(O)O)s1)c1[nH]c2ccc(Br)cc2c1-c1ccccc1,-22.6% (active),0.974% (active),-28.3% (active),-97.6% (active),-63.6% (active),-86.7% (active),-74.8% (active),-47.1% (active),–,-33.9% (active)
